From PubChem
FBW7 act – activators of human E3 ligase FBW7. Q969H0. AlphaScreen FBW7–phospho-cyclin E peptide binding, activator screen. normalized activity (activation), % at 26.1 µM. 0.13% of 650,000 active. AID 1259310; in the data active = normalized activity above about 1.9%;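 note: purified mutant Fbw7 with reduced substrate affinity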
MITF primary – blocks human microphthalmia-associated transcription factor; O75030; AlphaScreen MITF homodimerization, bead proximity signal; inhibition, % at 2.6 µM; 0.91% of 650,000 active; in the data active = inhibition above about 50%
TEAD-YAP block – TEAD-YAP interaction inhibition | HEK-TIYL cells, TEAD-Gal4/YAP UAS-luciferase luminescence | inhibition, % at 9.12 µM | 1.4% of 640,000 active | AID 1259422; in the data active = inhibition above about 32%
GPR151 ag – activates the human receptor GPR151; Q8TDV0; PathHunter beta-arrestin GPR151 cells, luminescence; activation, % at 11.2 µM; 1% of 650,000 active; in the data active = activation above about 4.9%
GPR151 confirm – confirmation of human GPR151 activators; GPR151 PathHunter beta-arrestin cells, luminescence, 90 min; % of EA-reagent control over plate median; 6,700 tested, under 10 active; shares compounds with GPR151 ag; activation, % at 11.2 µM;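 active = mean percent activation across replicates above the confirmation screen cutoff of 4.91%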
GPR119 ag – GPR119 activation, counter-screen for GPR151 activators; shares compounds with GPR151 ag; GPR119 PathHunter beta-arrestin cells, luminescence, 90 min; 0 = compound-well median, 100 = enzyme-acceptor control; activation, % at 11.2 µM; 0.3% of 6,700 active; AID 1508611;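 active = mean percent activation in the counterscreen above 29.09%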;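 note: counterscreen on off-target GPR119 to flag nonselective hits from the GPR151 activator screen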
Target sequence (Q8TDV5 whole entry, looked up): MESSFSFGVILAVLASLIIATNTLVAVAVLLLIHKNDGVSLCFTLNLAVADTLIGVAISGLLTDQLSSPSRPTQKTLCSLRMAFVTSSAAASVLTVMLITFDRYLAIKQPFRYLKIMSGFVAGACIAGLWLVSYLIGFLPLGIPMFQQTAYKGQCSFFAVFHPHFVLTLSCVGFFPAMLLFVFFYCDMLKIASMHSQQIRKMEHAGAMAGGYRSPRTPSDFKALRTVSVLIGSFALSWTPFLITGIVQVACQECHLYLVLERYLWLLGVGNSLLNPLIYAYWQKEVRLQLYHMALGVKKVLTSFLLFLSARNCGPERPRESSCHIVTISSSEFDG
A number is an active result; – = inactive; · = not tested or not shown. Most compounds without a hit are left out; they make up all but 3.4% or so of the library.

SMILES	FBW7 act	MITF primary	TEAD-YAP block	GPR151 ag	GPR151 confirm	GPR119 ag
CSc1cccc(NC(=O)N2CCN(c3ccc(C)nn3)CC2)c1	–	–	–	5.6	–	–
CC(C)c1ccc(NC(=O)c2cc(S(=O)(=O)N3CCc4ccccc43)ccc2F)cc1	–	–	–	7.4	–	–
CC1(C)CC(=O)C2=C(C1)OC(c1ccc(Cl)cc1Cl)C(C#N)=C2N (stereo unspecified)	–	–	–	10	–	–
CC1CCN(CCCNC(=O)CCS(=O)(=O)Cc2ccccc2F)CC1	–	–	–	–	·	·
Cc1cccc(NC(=O)CSc2nnc(NC(=O)COc3ccc(Cl)cc3)s2)c1	–	–	–	6.5	–	–
O=C(Nc1nnc(C23CC4CC(CC(C4)C2)C3)s1)c1ccccc1Cl	–	–	–	–	·	·
O=C(N/N=C/c1cccc(O)c1)c1cnccn1	–	–	–	–	·	·
Cc1cccc(NC(=O)CCN2CCN(C/C=C/c3ccccc3)CC2)c1	–	–	–	4.9	–	–
CC(C)(C)c1csc(CN2CCN(CC(=O)NC3CCCCC3)CC2)n1	–	–	–	–	·	·
Cc1n[nH]c(C)c1CCC(=O)N/N=C/C=C/c1ccccc1	–	–	–	6.5	–	–
N[C@H](CCc1ccccc1)c1nc2ccc(-c3cn[nH]c3)cc2c(=O)[nH]1	–	–	–	–	·	·
CCOC(=O)/C(C#N)=C\c1ccc(OCc2ccc([N+](=O)[O-])cc2)c(OC)c1	–	–	–	–	·	·
O=C(O)c1cccnc1Nc1cccc2ccccc12	–	–	–	–	·	·
O=C(NCc1cccs1)NC1CC(=O)N(c2cccc(F)c2)C1 (stereo unspecified)	–	–	–	5.0	–	–
CCOc1cc(C(=O)NCc2ccccc2)ccc1OC	–	–	–	14.1	–	–
COc1ccc(S(=O)(=O)N2CCCC(C(=O)Nc3c4c(nn3C)CCC4)C2)cc1 (stereo unspecified)	–	–	–	–	·	·
Cn1nnnc1Sc1ccc(C(N)=O)cc1[N+](=O)[O-]	–	–	–	–	·	·
COc1ccc(N2C(=O)c3ccc(-c4nc5ccc(C)cc5c(=O)o4)cc3C2=O)cc1	–	–	–	–	·	·
Cc1ccc(CSc2nnc(NC(=O)Cn3cnc4ccccc4c3=O)s2)cc1	–	–	–	5.0	–	–
Cc1ccc(OCC(=O)Nc2ccncc2)cc1C	–	–	–	4.9	–	–
CCOC(=O)C1CCCN(C2CC(=O)N(c3ccc(F)cc3)C2=O)C1 (stereo unspecified)	–	–	–	–	·	·
CCOC(=O)CCc1c(C)nc2nc(CNC(=O)c3ccccc3)nn2c1C	–	–	–	5.2	–	–
O=S(=O)(c1ccc(F)cc1)N1CCCN(Cc2c(F)cccc2F)CC1	–	–	–	–	·	·
CCc1ccc(C2=CC(c3cccc(OC)c3)n3ncnc3N2)cc1 (stereo unspecified)	–	–	–	–	·	·
COC(=O)c1ccc(NC(=O)CC2C(=O)N(c3ccc(F)cc3)C(=S)N2CCc2ccc(OC)c(OC)c2)cc1 (stereo unspecified)	–	–	–	–	·	·
SMILES	FBW7 act	MITF primary	TEAD-YAP block	GPR151 ag	GPR151 confirm	GPR119 ag
CCOC(=O)C1=C(CN2CCN(CC)CC2)NC(=O)NC1c1cc(C)ccc1C (stereo unspecified)	–	–	–	7.5	–	–
COCCNC(=O)Nc1ccc(N2CCCCC2=O)cc1	–	–	–	–	·	·
CCN1C(=O)NC(c2cc(C)ccc2C)C(C(=O)OC)=C1C (stereo unspecified)	–	–	–	–	·	·
CCOc1ccc(C(=O)COC(=O)c2ccccc2[N+](=O)[O-])cc1	–	–	–	–	·	·
Cc1nc2c(C(=O)O)cnn2c(C)c1Cc1ccc(Cl)cc1	–	–	–	5.8	–	–
CCOc1ccc(C2NC(=S)NC3=C2C(=O)CCC3)cc1 (stereo unspecified)	–	–	–	5.8	–	–
O=C(COc1ccccc1)Nc1ccc2oc(-c3ccccc3)nc2c1	–	–	–	6.3	–	–
C=CCNCCOc1cc(C(C)C)ccc1C	–	–	–	–	·	·
Oc1ccccc1-c1csc(Nc2ccccn2)n1	–	–	–	7.6	–	–
c1ccc(CNc2ccnc(Oc3ccccc3)n2)cc1	–	–	–	–	·	·
COc1ccc(-n2ncc3c(Nc4ccc(F)cc4)ncnc32)cc1	–	–	–	–	·	·
COc1ccc2cc3c(N)nn(C(=O)c4cccc(F)c4)c3nc2c1	–	–	–	–	·	·
CC1(C)Cc2c(C#N)c(N3CCCC3)nc(-c3ccco3)c2CO1	–	–	–	12	–	–
CCCCNC(=O)Nn1c(=O)[nH]c2ccccc2c1=O	–	–	–	–	·	·
Cc1nnsc1C(=O)N1C2CCC1CC(c1ccc(F)cc1)C2 (stereo unspecified)	–	–	–	12.2	–	–
COC(=O)C1=C(C)NC(=O)NC1c1cc(O)ccc1Br (stereo unspecified)	–	–	–	–	·	·
CCOc1ccc(OCC)c(NC(=O)CN2CCN(C(C)=O)CC2)c1	–	–	–	6.8	–	–
COc1ccccc1NC(=O)N1CCC2(CC1)OCCc1c2[nH]c2ccccc12	–	–	–	–	·	·
FC(F)(F)c1ccc(NCCN2CCOCC2)nc1	–	–	–	8.2	–	–
Cc1cccc(-n2nnnc2SCC(=O)NN2C(=O)NC(C)(c3ccccc3)C2=O)c1 (stereo unspecified)	–	–	–	6.9	–	–
COC(=O)C(NC(=O)c1cccs1)C12CC3CC(CC(C3)C1)C2 (stereo unspecified)	–	–	–	5.1	–	–
COc1ccccc1C(=O)OCC(=O)NCC(F)(F)F	–	–	–	–	·	·
CC1(C)CC(N(Cc2cccs2)C(=O)c2ccco2)CCO1 (stereo unspecified)	–	–	–	9.3	–	–
O=C(NC1CC1)c1cccc(Nc2ccc(-n3ccnc3)cc2)c1	–	–	–	6.2	–	–
CC(NC(=O)CCl)c1ccc(F)cc1F (stereo unspecified)	–	–	–	5.2	–	–
CN(C)c1cccc(C(=O)OCc2nnc(-c3ccccc3)o2)c1	–	–	–	6.6	–	–
COc1cc(C(=O)/C(=C/c2ccc(C)cc2)c2nc3ccccc3o2)cc(OC)c1OC	–	–	–	–	·	·
Cc1ccc(OCC(=O)N2CCN(C(=O)COc3ccc4ccccc4c3)CC2)cc1	–	–	–	–	·	·
COc1ccc(S(=O)(=O)Nc2ccc3oc4c(c3c2)CCCC4)cc1[N+](=O)[O-]	–	–	–	6.4	–	–
COc1cc(N=Cc2c(O)n(-c3ccccc3F)c(=S)[nH]c2=O)cc(OC)c1	–	–	–	5.4	–	–
